Test results from ChEMBL document CHEMBL3433997, “St. Jude Leishmania screening dataset” (2016).

Columns and labels:
Assay type in all cases: functional
[1] = target: Solute carrier family 2, facilitated glucose transporter member 1 (Homo sapiens) (UniProt P11166); test: ST_JUDE_LEISH: Cytotoxicity at 2uM final concentration against transgenic Leishmania Mexicana promastigotes LmGLUT1 that are glucose transport deficient and complemented with the human glucose transporter GLUT1. Activity is measured by DNA content using SYBR green in vitro
Sequence of Solute carrier family 2, facilitated glucose transporter member 1 (Homo sapiens) (P11166 whole entry): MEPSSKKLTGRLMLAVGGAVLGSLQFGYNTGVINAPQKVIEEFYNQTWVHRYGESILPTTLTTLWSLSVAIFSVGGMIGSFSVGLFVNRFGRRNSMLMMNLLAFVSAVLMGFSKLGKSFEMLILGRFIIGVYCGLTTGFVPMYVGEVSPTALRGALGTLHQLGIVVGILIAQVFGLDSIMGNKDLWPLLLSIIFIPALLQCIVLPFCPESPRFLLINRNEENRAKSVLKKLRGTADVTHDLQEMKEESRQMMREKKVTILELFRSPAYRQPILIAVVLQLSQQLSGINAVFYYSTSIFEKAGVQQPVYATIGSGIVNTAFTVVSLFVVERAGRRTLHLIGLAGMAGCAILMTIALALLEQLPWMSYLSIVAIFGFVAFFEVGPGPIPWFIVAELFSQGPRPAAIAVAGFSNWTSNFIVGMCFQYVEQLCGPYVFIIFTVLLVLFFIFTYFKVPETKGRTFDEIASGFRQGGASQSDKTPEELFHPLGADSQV

[2] = target: Hexose transporter 1 (Plasmodium falciparum) (UniProt O97467); test: ST_JUDE_LEISH: Cytotoxicity at 2uM final concentration against transgenic Leishmania Mexicana promastigotes LmPfHT that are glucose transport deficient and complemented with the Plasmodium falciparum hexose transporter. Activity is measured by DNA content using SYBR green in vitro
[3] = target: Glucose transporter (Leishmania mexicana) (UniProt O61059); test: ST_JUDE_LEISH: Cytotoxicity at 2uM final concentration against transgenic Leishmania Mexicana promastigotes LmGT2 that are glucose transport deficient and complemented with the L. Mexicana glucose transporter 2. Activity is measured by DNA content using SYBR green in vitro

Nc1cc(-c2ccc(Br)cc2O)nc2ccccc12
inhibition [1]: 1.51% | inhibition [2]: 0.65% | inhibition [3]: 2.06%

C=CCOC(=O)N1CCC(CNCc2cccc(-c3ccc(-c4nc5cc(C(F)(F)F)ccc5[nH]4)cc3)c2)C1 (configuration not stated)
inhibition [1]: 2.19% | inhibition [2]: 2.5% | inhibition [3]: 1.63%

Clc1ccc2c(N3CCCNCC3)ccnc2c1
inhibition [1]: 1.53% | inhibition [2]: 1.07% | inhibition [3]: 4.48%

CN(C)CCOc1ccc(NC(=O)NC(C)(C)c2nc(-c3ccc(Cl)c(O)c3)c(-c3ccncc3)[nH]2)cc1
inhibition [1]: -2.42% | inhibition [2]: -2.62% | inhibition [3]: -2.59%
